BAZ2B block – inhibitors of human BAZ2B bromodomain; AlphaScreen BAZ2B-H3K14Ac peptide displacement; Potency, µM (series often up to 114 µM), inactives show at the highest dose activity change, negative = inhibition, actives largely listed as inhibitors; 360,000 compounds, 4.4% hits; AID 504333; note: potency is the fitted concentration of half-maximal effect; % is set by controls: 0 for no effect and ±100 for the full control effect; nearly all actives have a fitted effect of over 60% in size
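Inhibition is scored as reduced AlphaScreen emission. The BAZ2B/b-H3(5-23)K14Ac complex (50 nM each) in PBS pH 7.4, 0.01% Tween-20 meets compound (up to 110 uM) for 30 min at RT before bead addition.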
HP1b chromo inh – inhibitors of HP1-beta chromodomain binding to methylated histone tails; P83916; AlphaScreen HP1-beta / biotin-H3K9me3 peptide binding; Potency, µM (titrated, usually from 114 µM), without a hit: at the highest dose activity change, negative = inhibition, usual class: inhibitors; 390,000 compounds, 0.56% hits; AID 540317; note: potency is the fitted concentration of half-maximal effect; nearly all actives have a fitted effect of over 70% in size
Target sequence (P83916 whole entry, looked up): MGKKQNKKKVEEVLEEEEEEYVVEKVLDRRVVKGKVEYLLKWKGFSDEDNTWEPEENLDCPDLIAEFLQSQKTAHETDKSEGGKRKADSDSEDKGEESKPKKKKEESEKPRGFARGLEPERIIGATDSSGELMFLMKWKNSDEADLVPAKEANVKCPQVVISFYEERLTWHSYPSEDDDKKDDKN
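Compound inhibition of the preformed complex between 50 nM HP1-beta and 50 nM biotinylated H3K9me3 peptide was read by AlphaScreen. Buffer was PBS pH 7.4 with 0.01% Tween-20. Incubations ran 30 min at room temperature, with 10 ug/mL donor/acceptor beads.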
G9a inh – blocks human histone lysine methyltransferase G9a. Q96KQ7. Potency, µM (top dose mostly 102 µM), inactives show top-dose activity, negative = inhibition, hits mostly inhibitors. G9a H3K9 monomethylation, AlphaScreen, 2 h. 350,000 compounds, 8.8% hits; note: potency is the fitted concentration of half-maximal effect; % is set by controls: 0 for no effect and ±100 for the full control effect; nearly all actives have a fitted effect of over 75% in size
Target sequence (Q96KQ7 913-1193 limits assumed): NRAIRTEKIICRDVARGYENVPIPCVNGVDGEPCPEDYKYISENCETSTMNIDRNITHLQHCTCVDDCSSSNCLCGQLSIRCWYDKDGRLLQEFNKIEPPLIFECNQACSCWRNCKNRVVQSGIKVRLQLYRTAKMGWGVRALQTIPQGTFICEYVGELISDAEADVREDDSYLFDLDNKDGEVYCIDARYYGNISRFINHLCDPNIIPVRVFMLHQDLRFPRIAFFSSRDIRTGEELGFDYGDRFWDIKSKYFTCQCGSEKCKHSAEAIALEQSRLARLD
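Readings reflect AlphaScreen signal from monomethyl-H3K9 antibody detection. HMT at 20 nM; substrate b-H3K9 500 nM; cofactor SAM 20 uM; 2 h RT reaction; compounds tested as titrations in qHTS with 15 min preincubation.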
JMJD2A Tudor – inhibitors of human JMJD2A Tudor domain; O75164; 390,000 compounds, 4.4% hits; Potency, µM (top dose mostly 114 µM), inactives show at the top dose activity change, negative = inhibition, actives largely listed as inhibitors; AlphaScreen JMJD2A-Tudor / H3K4me3 peptide binding; AID 504339; note: potency is the fitted concentration of half-maximal effect; % is set by controls: 0 for no effect and ±100 for the full control effect; nearly all actives have a fitted effect of over 50% in size
PI5P4K alpha inh – PI5P4K alpha (human) kinase inhibition; max response, %; 330,000 compounds, 1.2% hits; AID 652105; PI5P4Kalpha enzyme, ADP-Glo luminescence, 60 min; active compounds read low; P48426; active = max response of -50% or lower; inconclusive = between -30% and -50%; inactive = -30% or higher; note: value at the top dose of about 77 µM; % is set by controls: 0 for no effect and ±100 for the full control effect
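Human PI5P4Kalpha with substrate in 0.038 M HEPES pH 7.4, 0.28 mM EGTA, 0.1% CHAPS, 5% DMSO; reaction started with 5 microM ATP (final), 60 min at room temperature. ADP formed read by ADP-Glo luminescence.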
PLK1 PBD block – blocks phosphopeptide binding to human PLK1 polo-box domain; P53350; Plk1 PBD binding of FITC phosphopeptide, fluorescence polarization; Potency, µM, inactives show max response, negative = inhibition, hits mostly inhibitors; 360,000 compounds, 2.8% hits; AID 720504; note: potency is the fitted concentration of half-maximal effect; series mostly up to about 57 µM; % is set by controls: 0 for no effect and ±100 for the full control effect; nearly all actives have a fitted effect of over 65% in size
Starred values were filed as active, the others as inactive; ! = repeats disagree; [ ] = another dose, or the depositor's remark. In the library only some 12% were active in any assay of this set; here they are far more common. Unless noted, calls come from the whole dose curve; as a rule, active = well fitted curve in the direction sought with a large enough effect; inconclusive = small, poorly fitted or top-dose-only effect, or another doubt; inactive = no such curve, though single readings can be large; an effect the other way counts as inactive or inconclusive.

Results for CCOC(=O)c1cc(-c2cccs2)nc2c1c(C)nn2-c1ccccn1 ?
BAZ2B block: 7%; HP1b chromo inh: 59%; G9a inh: 33%; JMJD2A Tudor: -4%; PI5P4K alpha inh: -13; PLK1 PBD block: -4%

How did N#C/C(=C\c1ccc(-c2ccccc2[N+](=O)[O-])o1)C(=O)N1CCOCC1 do in these assays?
BAZ2B block: inconclusive; HP1b chromo inh: 11%; G9a inh: inconclusive; JMJD2A Tudor: -28%; PI5P4K alpha inh: -4; PLK1 PBD block: -8%

What do the screens show for `C=CCn1c(SCC(=O)Nc2ccc(C(=O)OCC)cc2)nnc1-c1cccs1`?
BAZ2B block: 6%; HP1b chromo inh: 26%; G9a inh: -6%[12.7 µM]; JMJD2A Tudor: 1%; PI5P4K alpha inh: -6; PLK1 PBD block: -1%

Results for CCc1nc2c(OCC3COc4ccccc4O3)cccn2c1N(C)C(=O)c1ccc(OC)cc1 (stereo not drawn) ?
PI5P4K alpha inh: -1; PLK1 PBD block: 8%

Results for CCN1CCN(c2cc(C)c3cc(NC(=S)NCCCN4CCc5ccccc5C4)ccc3n2)CC1 ?
BAZ2B block: inconclusive; HP1b chromo inh: -12%; G9a inh: 32µM*; JMJD2A Tudor: inconclusive; PI5P4K alpha inh: 3; PLK1 PBD block: -5%

What do the screens show for `CN1CCN(C2=Cc3ccccc3Sc3cc(F)c(F)cc32)CC1`?
BAZ2B block: 45µM*; HP1b chromo inh: inconclusive; G9a inh: inconclusive; JMJD2A Tudor: inconclusive; PI5P4K alpha inh: 1; PLK1 PBD block: -9%

What do the screens show for `Cc1nn(C)c(Cl)c1S(=O)(=O)N[C@@H](c1ccccc1)[C@]1(C)C[C@H]1[C@@H](C)C(=O)Nc1ccc2ccccc2c1`?
BAZ2B block: -25%; HP1b chromo inh: 24%; G9a inh: 50µM*; JMJD2A Tudor: -18%; PI5P4K alpha inh: 8; PLK1 PBD block: 3%

What do the screens show for `COc1ccc(-c2cc3c(=O)n(CC(=O)Nc4cc(F)ccc4F)ccn3n2)cc1OC`?
BAZ2B block: -7%; HP1b chromo inh: 15%; G9a inh: 15%[59 µM]; JMJD2A Tudor: -9%

How did CC1=CC(C)(C)NC(=S)N1c1ccc(C)cc1 do in these assays?
BAZ2B block: -2%; HP1b chromo inh: 28%; G9a inh: -9%[59 µM]; JMJD2A Tudor: -11%; PLK1 PBD block: -1%

How did C[C@H](NC(=O)c1ccccc1Cl)C(=O)NCc1cccs1 do in these assays?
BAZ2B block: -19%; HP1b chromo inh: 42%; G9a inh: 45µM*; JMJD2A Tudor: -14%; PI5P4K alpha inh: 0; PLK1 PBD block: -10%

Results for COc1ccc(-c2cn3c(n2)sc2cc(C(=O)NC4CCCc5ccccc54)ccc23)cc1 (stereo not drawn) ?
BAZ2B block: 4%; HP1b chromo inh: 7%; G9a inh: 2%[59 µM]; JMJD2A Tudor: -8%

What do the screens show for `CC(C)(C)c1ccc2c(c1)OC(C(=O)N/N=C\c1ccccn1)CO2` (stereo not drawn)?
BAZ2B block: 2%; HP1b chromo inh: 33%; G9a inh: 3%[59 µM]; JMJD2A Tudor: -10%; PI5P4K alpha inh: 9; PLK1 PBD block: -8%

Results for O=C(CCC(=O)N1CCOc2ccccc21)Nc1cc(F)ccc1F ?
BAZ2B block: 6%; HP1b chromo inh: 13%; JMJD2A Tudor: inconclusive; PI5P4K alpha inh: -9; PLK1 PBD block: 24µM*

What do the screens show for `Cc1ccccc1Nc1nc(-c2sc(NC(=O)c3ccc([N+](=O)[O-])cc3)nc2C)cs1`?
BAZ2B block: 45µM*; G9a inh: 25µM*

What do the screens show for `C=CCNC(=S)NS(=O)(=O)c1cccs1`?
BAZ2B block: -24%; HP1b chromo inh: -11%; G9a inh: 18µM*; JMJD2A Tudor: -28%; PI5P4K alpha inh: -27; PLK1 PBD block: inconclusive

Results for O=c1c2c(nc3c(-c4ccccc4)c[nH]n13)CCC2 ?
BAZ2B block: -2%; HP1b chromo inh: 20%; G9a inh: -7%[59 µM]; JMJD2A Tudor: -10%; PLK1 PBD block: -12%

How did CC(C)N=C1NN=C(c2ccc(Cl)c(Cl)c2)CS1 do in these assays?
BAZ2B block: inconclusive; HP1b chromo inh: -11%; G9a inh: 45µM*; JMJD2A Tudor: inconclusive; PI5P4K alpha inh: -3; PLK1 PBD block: -17%

What do the screens show for `CN(c1ccc(O)cc1)c1nc(-c2ccccc2)cs1`?
BAZ2B block: 50µM*; HP1b chromo inh: -8%; G9a inh: inconclusive; JMJD2A Tudor: -24%; PI5P4K alpha inh: 17; PLK1 PBD block: -4%

What do the screens show for `CCc1nc2ccc(C(=O)N3CCN(S(=O)(=O)CC)CC3)cn2c1N(CC)CCOC`?
PI5P4K alpha inh: 1; PLK1 PBD block: 2%

What do the screens show for `O=C(N/N=C/c1cccc(O)c1)N/N=C/c1cccc(O)c1`?
BAZ2B block: -7%; HP1b chromo inh: 5%; G9a inh: 43%; JMJD2A Tudor: -14%; PI5P4K alpha inh: -53*; PLK1 PBD block: 5%

What do the screens show for `N/C(COc1ccc(C(=O)O)cc1)=N\O`?
BAZ2B block: inconclusive; HP1b chromo inh: 46%; G9a inh: 50µM*; JMJD2A Tudor: 21%; PI5P4K alpha inh: -7; PLK1 PBD block: -3%

What do the screens show for `Cc1ccc(-c2nc3ncccc3o2)cc1NC(=O)c1ccccc1Br`?
BAZ2B block: 4%; HP1b chromo inh: 43%; G9a inh: -1%[59 µM]; JMJD2A Tudor: -5%

How did O=C1C(Cl)=C(N2CCCCC2)C(=O)C(Cl)=C1c1cnc(N2CCCCC2)s1 do in these assays?
BAZ2B block: 45µM*; HP1b chromo inh: inconclusive; G9a inh: 2.2µM*; JMJD2A Tudor: 8.9µM*; PLK1 PBD block: 7.5µM*

Results for COc1ccc(OC)c(C(=O)COC(=O)c2[nH]c(C)c(C(C)=O)c2C)c1 ?
BAZ2B block: 6%; HP1b chromo inh: 21%; G9a inh: 3%; JMJD2A Tudor: -16%; PI5P4K alpha inh: 5; PLK1 PBD block: -3%

What do the screens show for `COc1ccccc1CNC(=O)CN1C(=O)COc2ccc(S(=O)(=O)Nc3ccccc3)cc21`?
BAZ2B block: -11%; HP1b chromo inh: 12%; G9a inh: -27%[59 µM]; JMJD2A Tudor: -6%

Results for Cc1cc(C)cc(OC(C)C(=O)Nc2c(C(=O)c3ccccc3)oc3ccccc23)c1 (stereo not drawn) ?
BAZ2B block: 6%; HP1b chromo inh: 86%; G9a inh: 44%[59 µM]; JMJD2A Tudor: 42%

What do the screens show for `CCCN(CCO)Cc1ccc2ccccc2c1`?
BAZ2B block: 7%; HP1b chromo inh: 29%; G9a inh: -11%; JMJD2A Tudor: -6%; PLK1 PBD block: -7%

How did Cc1cc(C(F)(F)F)nn1Cc1n[nH]c(=S)n1Cc1ccccc1 do in these assays?
BAZ2B block: 5%; HP1b chromo inh: 24%; G9a inh: 1.8µM*; JMJD2A Tudor: inconclusive; PI5P4K alpha inh: -54*; PLK1 PBD block: -24%

How did CC1CCC(=NNc2ccc(C(F)(F)F)cc2[N+](=O)[O-])CC1 (stereo not drawn) do in these assays?
BAZ2B block: 10µM*; HP1b chromo inh: inconclusive; G9a inh: 3.5µM*; JMJD2A Tudor: 40µM*; PI5P4K alpha inh: -10; PLK1 PBD block: -7%

Compound activity as filed in PubChem BioAssay.
